HEK293 cAMP cs: parental HEK293 cAMP activation (counter-screen); parental HEK293 CNG cAMP sensor, membrane potential fluorescence; Potency, µM (series often up to 57.1 µM), usual class: activators; 2.5% of 73,000 active; AID 938; also: nearly all actives have a fitted effect of over 55% in size
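Parental HEK 293 cells stably expressing a cAMP-gated CNG channel were loaded with membrane potential dye containing 100 uM RO 20-1724 for 60 min. Compound added for 30 min; depolarization read as fluorescence intensity at 590 nm.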
Tau filament bind: binds recombinant human tau filaments; P10636; recombinant tau filaments, thioflavin S fluorescence, 15 h; filaments grown with octadecylsulfate alongside compound; Potency, µM (titrated, usually from 57.1 µM); 2% of 71,000 active; AID 596;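 also: actives lower thioflavin S fluorescence by blocking filaments or displacing dye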
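ThS-based fibril read: tau 1 uM final, inducer ODS 30 uM final, 37 C for 15 h, ex 450/em 510 nm.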
Hsp90 Hop PPI: changes Hsp90-Hop TPR2A binding signal, up or down | AlphaScreen TPR2A-His6 binding biotin-Hsp90 C-terminal peptide | Potency, µM (top dose mostly 57 µM) | 0.44% of 71,000 active | AID 595; active = well fitted curve in either direction with a large enough effect; inconclusive = small, poorly fitted or top-dose-only effect, or another doubt
TSHR ag: agonists of human thyroid stimulating hormone receptor; HEK293-CNG-TSHR cells (CNG channel as cAMP sensor), membrane potential dye, cAMP; Potency, µM (highest dose often 57.1 µM), most hits filed as activators; 0.48% of 73,000 active; active = well fitted activation curve with a large enough effect in the main read-out, with a control signal flat, not every such curve was filed as active; inconclusive = small, poorly fitted or top-dose-only effect, or a change in a side signal; inactive = no such curve, though single readings can be large or run the other way; reference of the percent scale not stated here;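 also: the control signal comes from parental cells without the receptor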
Target sequence (P16473 whole entry, looked up): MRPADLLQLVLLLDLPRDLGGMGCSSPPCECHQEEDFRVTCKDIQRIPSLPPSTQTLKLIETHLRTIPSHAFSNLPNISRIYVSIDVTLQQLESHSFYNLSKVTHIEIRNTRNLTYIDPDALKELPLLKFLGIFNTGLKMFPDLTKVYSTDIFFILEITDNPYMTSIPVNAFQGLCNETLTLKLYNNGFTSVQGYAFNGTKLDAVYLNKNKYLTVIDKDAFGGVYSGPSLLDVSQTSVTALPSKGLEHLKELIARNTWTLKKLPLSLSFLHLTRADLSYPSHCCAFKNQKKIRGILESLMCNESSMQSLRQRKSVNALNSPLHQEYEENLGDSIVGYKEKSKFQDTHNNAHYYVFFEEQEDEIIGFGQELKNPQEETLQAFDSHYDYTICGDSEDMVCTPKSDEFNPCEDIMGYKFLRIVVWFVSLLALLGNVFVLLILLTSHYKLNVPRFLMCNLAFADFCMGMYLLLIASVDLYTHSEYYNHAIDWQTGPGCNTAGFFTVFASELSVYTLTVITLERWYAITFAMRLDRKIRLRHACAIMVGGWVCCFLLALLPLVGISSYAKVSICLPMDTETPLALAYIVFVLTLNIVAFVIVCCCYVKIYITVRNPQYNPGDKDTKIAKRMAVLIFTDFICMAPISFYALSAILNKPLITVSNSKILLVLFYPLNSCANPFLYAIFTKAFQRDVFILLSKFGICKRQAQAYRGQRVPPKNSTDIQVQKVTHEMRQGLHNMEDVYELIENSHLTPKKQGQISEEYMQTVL
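cAMP rise detected as CNG-channel membrane depolarization by fluorescent dye (emission 590 nm), 30 min after compound, following 60 min dye loading containing 100 uM RO 20-1724 at room temperature. Cells: TSHR/CNG HEK 293, with parental CNG HEK 293 as control.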
Pol III holo inh: inhibitors of bacterial DNA polymerase III holoenzyme; 0.25% of 71,000 active; Potency, µM (series often up to 57.1 µM); AID 603; reconstituted DNA polymerase III holoenzyme replication, biochemical
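Reconstituted *E. coli* holoenzyme (0.35 nM Pol III, 1 nM beta, 154 nM SSB, 2 nM primase) was preincubated with compound for 15 min at RT. Synthesis on 1.4 nM ssM13Gori ran 35 min, then was stopped with PicoGreen/EDTA and read as dsDNA fluorescence.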
Large screens that a line does not name were inactive. Shown are actives, neighbours in structure and some others; about 5.1% of the full set was active somewhere. Unless noted, calls follow the shape of the dose curve; as a rule, active = well fitted curve in the direction sought with a large enough effect; inconclusive = small, poorly fitted or top-dose-only effect, or another doubt; inactive = no such curve, though single readings can be large; an effect the other way counts as inactive or inconclusive.

COC(=O)c1c(NC(=O)c2ccco2)sc(C(=O)Nc2ccc(F)cc2)c1C	HEK293 cAMP cs 25µM, TSHR ag inconclusive
CCOC(=O)c1cc2c(=O)n3ccccc3nc2n(Cc2ccccc2)c1=N	Tau filament bind 1.6µM
CC1Cc2ccccc2N1C(=O)CSc1nc2c(c(=O)n(C)c(=O)n2C)n1Cc1ccccc1 (stereo not drawn)	HEK293 cAMP cs inconclusive, TSHR ag inconclusive
COc1cccc(C2=CC(c3ccc(OC)c(OC)c3OC)n3nnnc3N2)c1 (stereo not drawn)	none (no result: TSHR ag)
Cc1conc1NC(c1cccs1)c1ccc2cccnc2c1O (stereo not drawn)	Tau filament bind 13µM, Hsp90 Hop PPI 25µM
O=C(Nc1nc(-c2ccc(Cl)s2)cs1)c1cccs1	HEK293 cAMP cs 25µM, TSHR ag inconclusive
COc1ccc(C(=O)N2CCC[C@@]3(CCN(Cc4nccs4)C3)C2)cc1	none
COC(=O)c1ccccc1NC(=O)COc1ccccc1	HEK293 cAMP cs 32µM, TSHR ag inconclusive
CCN(CC)S(=O)(=O)c1cccc(-c2nnc(SCc3ncc(-c4ccccc4)o3)n2C)c1	HEK293 cAMP cs inconclusive, TSHR ag inconclusive
C[C@@H](NC(=O)/C(C#N)=C/c1ccc(O)c(O)c1)c1ccccc1	none (no result: TSHR ag)
CC#CCN(CC#CC)S(=O)(=O)c1ccc(-n2cnnn2)c(OC)c1	HEK293 cAMP cs 13µM, Hsp90 Hop PPI inconclusive, TSHR ag inconclusive
CCn1c(SCC(=O)N2CCCc3ccccc32)nc2cccnc21	none
CCC(=Nc1ccc(N)cc1)C1=C(O)C(C(=O)OC)C(C)(C)CC1=O (stereo not drawn)	Tau filament bind 16µM
CC(=O)OC[C@@H]1O[C@@H](O/N=C2/C[C@@H](O)[C@@H](O)[C@@H]3[C@@H]4C(=O)N(C(C)(C)C)C(=O)[C@H]4CC[C@H]23)[C@H](OC(C)=O)[C@H](OC(C)=O)[C@@H]1OC(C)=O	none (no result: Tau filament bind, Hsp90 Hop PPI, Pol III holo inh)
O=C(Nc1ccc(N2CCOCC2)cc1)c1ccc2nc(-c3ccco3)c(-c3ccco3)nc2c1	Tau filament bind 7.9µM
CCOC(=O)CSc1nc2cc(C)cc(C)c2cc1C#N	HEK293 cAMP cs inconclusive, TSHR ag inconclusive
Cc1ccc(C(=O)c2coc3ccc(O)c(CN4CCN(C)CC4)c23)cc1	HEK293 cAMP cs 13µM, TSHR ag inconclusive
CC(=O)Nc1cccc(NC(=O)Nc2ccc(C(C)=O)cc2)c1	none
Cc1cccc(-n2nnnc2SC(C)C(=O)NCCC2=CCCCC2)c1 (stereo not drawn)	HEK293 cAMP cs 13µM, TSHR ag inconclusive
CCCn1c(C)nc2c(c1=O)c1nc3ccccc3nc1n2CCc1ccccc1	HEK293 cAMP cs inconclusive, TSHR ag inconclusive
C/C(CCC(=O)OC[C@@H]1O[C@H](C#Cc2ccccc2)C=C[C@@H]1Oc1ccc(C)cc1)=N/OC[C@@H](C)[C@H](OCc1ccccc1)C(C)C	none (no result: Tau filament bind, Hsp90 Hop PPI, Pol III holo inh)
Cc1ccccc1Cc1c(C)nc2nc(SCC(=O)NCc3ccco3)nn2c1C	none
COc1cc(OC)nc(NC(=O)CSc2nnc(-c3ccccc3)n2C2CCCCC2)n1	none
CN1/C(=C/C(=O)c2nc(S(C)(=O)=O)ncc2Cl)C(C)(C)c2ccccc21	Tau filament bind 10µM
COC(=O)c1ccc(C(/C=C/[C@@H](C)C(=O)N[C@H](C)CO)NC(=O)OCc2ccccc2)cc1 (stereo partly drawn)	none
O=S(=O)(NCCOC12CC3CC(CC(C3)C1)C2)c1cccc2nsnc12	Tau filament bind 16µM
N=c1c(C(=O)NC2CCCC2)cc2c(=O)n3ccccc3nc2n1CCN1CCOCC1	none
Cn1c(=O)[nH]c(=O)c2c1nc(N1CCCCCC1)n2CCSc1nc2ccccc2o1	none
CCCC[C@@H]1C[C@H]1C(NC(=O)c1ccco1)c1ccc(Cl)cc1 (stereo partly drawn)	HEK293 cAMP cs 16µM, Hsp90 Hop PPI inconclusive, TSHR ag inconclusive
COc1ccc(CNC(=O)c2cc3c(=O)n4ccccc4nc3n(Cc3ccco3)c2=N)cc1	none
Cc1ncc(CN=Cc2ccc(Cl)cc2)c(N)n1	none (no result: TSHR ag)
O=C(Nc1cccc(-c2nnc(-c3ccccc3)o2)c1)c1ccco1	HEK293 cAMP cs inconclusive, TSHR ag inconclusive
O=C(O)CN(Cc1ccccc1)S(=O)(=O)c1ccc(F)cc1	none
O=C(Nc1cccc(Cn2cccn2)c1)c1cc2c(s1)CCCC2	none (no result: TSHR ag)
CC(C)CN1CC[C@@]2(CCCN(C(=O)c3csnn3)C2)C1	none
COC(=O)c1ccccc1NC(=O)c1cc(OC)cc(OC)c1	HEK293 cAMP cs 25µM, TSHR ag inconclusive
CCCCCOC(=O)c1cc(=O)[nH]c2ccccc12	HEK293 cAMP cs inconclusive, Tau filament bind 10µM, TSHR ag inconclusive
CCOc1ccc(OCC)c(NC(=O)C2CCN(S(=O)(=O)c3cccc4nonc34)CC2)c1	none
CCOC(=O)c1cc2occc2n1CC(=O)NC1CCCCC1C (stereo not drawn)	HEK293 cAMP cs 13µM, TSHR ag inconclusive
CCCCOCCCNC(=O)c1ccc2c(c1)OCO2	none
CCCCOCCCn1c(-c2ccco2)nc2nc3ccccc3nc21	Tau filament bind 2µM
CCN(CC)CCCC(C)n1c(-c2ccccc2)nc2c(N3CCOCC3)nc(C)nc21 (stereo not drawn)	HEK293 cAMP cs inconclusive, TSHR ag inconclusive
Cc1nc2cnc(Oc3cccc(Cl)c3)nc2n(Cc2ccc(F)cc2)c1=O	HEK293 cAMP cs 4µM, Tau filament bind inconclusive, TSHR ag inconclusive
CCn1cc(SCC(=O)Nc2cc(C)on2)c2ccccc21	none
CN1/C(=C\C(=O)C(F)F)C(C)(C)c2ccccc21	HEK293 cAMP cs 32µM, TSHR ag inconclusive
CCOC(=O)CCCc1sc(N)nc1-c1[nH]c(=O)[nH]c1C	Hsp90 Hop PPI 4µM
Cc1cc(C)c2nc(N3CCCC(C(=O)N4CCC(C(N)=O)CC4)C3)sc2c1 (stereo not drawn)	none
CCn1c(SCCOc2ccc(Cl)cc2)nnc1-c1cccs1	HEK293 cAMP cs 32µM, TSHR ag inconclusive
COc1ccc(CCn2c(=N)c(C(=O)N3CCN(C)CC3)cc3c(=O)n4ccccc4nc32)cc1	Tau filament bind 16µM, TSHR ag inconclusive
Cc1nc(NC2CCCCC2)c2nc(-c3ccccc3)n(CCN(C)C)c2n1	HEK293 cAMP cs 10µM, TSHR ag inconclusive
COc1ccc(C(=O)Nc2ccc(N3CCOCC3)cc2)cc1OC	none
COc1ccccc1C1C=C(c2ccccc2)Nc2nnnn21 (stereo not drawn)	HEK293 cAMP cs 4µM, TSHR ag inconclusive

Compound activity (PubChem BioAssay)
